The source of these data is PubChem BioAssay.

Results with a measured potency or affinity are listed apart. Inconclusive results are not listed. Calls of active or inactive are those of the source.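 The calls were made as follows: active = falling signal with fitted half-maximal potency no higher than twice the top valid tested dose; inconclusive = poor fit quality, or flat fit spanning -70% to -30%; inactive = potency over limit, rising signal, or flat fit inside 30%.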

This experiment can be described thus: fungal growth arrest, C. neoformans – Alamar Blue, cherry-picks, dose response (AID 686998). The note with it: Cryptococcus neoformans growth, 24 h; series mostly up to 35 µM. Background: Resazurin is reduced to fluorescent resorufin, in cell work by metabolically active cells.
Turning to `CCS(=O)(=O)NCC[C@@H]1CC[C@@H](NS(=O)(=O)c2cccc(F)c2)[C@@H](CO)O1`, the outcome was inactive. To `COc1cccc(S(=O)(=O)N(C)C[C@H]2OCc3cnnn3CCCC(=O)N([C@H](C)CO)C[C@H]2C)c1` belongs “inactive”. `Cc1cc(C(=O)NC(=S)Nc2ccccc2N2CCCC2)ccc1[N+](=O)[O-]`: the result was inactive. For `CCC(=O)N1[C@@H]2Cn3c(ccc(C4=CCCCC4)c3=O)[C@H]1[C@@H](C(=O)N[C@H](C)c1ccccc1)[C@@H]2CO`, the outcome was inactive.

Take `C[C@@H]1CN([C@H](C)CO)C(=O)CCCn2cc(nn2)CO[C@@H]1CN(C)C(=O)CCCN(C)C`: the result was inactive. To `CNC(=O)C[C@H]1CC[C@H]2[C@@H](COc3ccc(NC(=O)Nc4cccc(C#N)c4)cc3C(=O)N2C)O1` belongs “inactive”; to `CCCC(=O)N1CCCC1(C)C(=O)Nc1ccc(C)c(C)c1` (stereo not drawn), “inactive”; to `C[C@H]1CN([C@@H](C)CO)C(=O)Cc2cc(NC(=O)CCCCCC(=O)Nc3ccccc3N)ccc2O[C@H]1CN(C)Cc1ccc2c(c1)OCO2`, “inactive”. Turning to `CNC(=O)C[C@@H]1CC[C@@H]2[C@H](COc3ccc(NC(=O)c4cc(C)on4)cc3C(=O)N2C)O1`, the compound was classed as inactive. The entry for `COc1ccccc1C(=O)Nc1ccc2c(c1)OC[C@H](C)N(C(C)=O)C[C@H](C)[C@H](OC)CN(C)C2=O` is “inactive”; for `O=C(NC(=S)Nc1ccc(CN2CCOCC2)cc1)c1ccccc1[N+](=O)[O-]` it is “inactive”; for `C[C@@H]1CN([C@@H](C)CO)C(=O)c2cc(NC(=O)Nc3cccc4ccccc34)ccc2O[C@@H]1CN(C)C(=O)Nc1ccccc1` it is “inactive”. Turning to `C[C@H]1CN([C@@H](C)CO)S(=O)(=O)c2ccc(Br)cc2O[C@@H]1CN(C)S(=O)(=O)c1ccccc1F`, the compound was classed as inactive. To `C[C@H]1CN([C@@H](C)CO)C(=O)c2cccc(NS(C)(=O)=O)c2O[C@H]1CN(C)C(=O)Nc1ccc2c(c1)OCO2` belongs “inactive”; to `C[C@@H]1CN([C@@H](C)CO)S(=O)(=O)c2ccc(C#Cc3ccccn3)cc2O[C@H]1CN(C)Cc1ccccc1`, “inactive”.

For the compound `CN1C(=O)c2cc(NS(C)(=O)=O)ccc2OC[C@@H]2O[C@@H](CC(=O)O)CC[C@@H]21`, the compound was called inactive. The entry for `CN1C(=O)c2cc(NC(=O)NC3CCCC3)ccc2OC[C@H]2O[C@@H](CC(=O)NC3CCC3)CC[C@@H]21` is “inactive”. To `COc1ccccc1CNC(=O)C[C@@H]1C[C@@H]2c3cc(NC(=O)Nc4ccccc4F)ccc3O[C@@H]2[C@H](CO)O1` belongs “inactive”. For the compound `COc1ccccc1CN1CC[C@H]2[C@H](CO)Nc3ccc(C#Cc4ccccc4)cc3[C@H]21`, the call was inactive.

Take `Cc1noc(C)c1NC(=O)Nc1ccc2c(c1)C(=O)N(C)[C@@H]1CC[C@H](CC(=O)N[C@H]3CCN(Cc4ccccc4)C3)O[C@@H]1CO2`: the compound was called inactive. On to `C[C@H]1CN([C@@H](C)CO)C(=O)Cc2cc(NC(=O)Nc3ccccc3)ccc2O[C@H]1CN(C)C(=O)Nc1ccc2c(c1)OCO2`, for which the compound was classed as inactive. Regarding `C[C@H]1CN([C@@H](C)CO)C(=O)CCCn2nncc2CO[C@@H]1CN(C)Cc1cccc(C(F)(F)F)c1`, the outcome was inactive.

`CCOc1ccc(C(=O)NC(=S)Nc2ccccc2N2CCC(C)CC2)cc1[N+](=O)[O-]`: the result was inactive. For `CC(=O)NC[C@@H]1[C@@H](c2ccc(C3=CCCC3)cc2)[C@@H](CO)N1C(=O)NC(C)C`, the outcome was inactive. Consider `CS(=O)(=O)c1ccc(-c2cnc3c(NC=O)cc(-c4ccsc4)cn23)cc1`, for which the result was inactive. In the case of `CNC(=O)C[C@@H]1CC[C@@H]2[C@H](COC[C@H](O)CN2S(=O)(=O)c2cccc(Cl)c2)O1`, the result was inactive.

On to `CNC[C@H]1Oc2ccc(NC(=O)Cc3cn(C)c4ccccc34)cc2CC(=O)N([C@@H](C)CO)C[C@H]1C`, for which the call was inactive. Turning to `CCNC(=O)Nc1ccc2c(c1)C(=O)N(C)[C@H]1CC[C@H](CC(=O)Nc3ccccc3F)O[C@@H]1CO2`, the compound was classed as inactive. Consider `COc1ccc(CNC(=O)COc2ccc(OC)cc2)cc1`, for which the result was inactive. Turning to `CC(C)CC#Cc1ccc2c(c1)O[C@@H](CN(C)C(=O)C1CCC1)[C@@H](C)CN([C@H](C)CO)S2(=O)=O`, the compound was called inactive. The entry for `C[C@H](CO)N1C[C@H](C)[C@@H](CN(C)S(=O)(=O)c2ccccc2)Oc2c(NC(=O)Nc3cccc4ccccc34)cccc2C1=O` is “inactive”; for `COc1ccc(C(=O)NC(=S)Nc2cccc(Cl)c2N2CCOCC2)cc1[N+](=O)[O-]` it is “inactive”.

`C[C@H]1CN([C@@H](C)CO)S(=O)(=O)c2ccc(C#Cc3ccccn3)cc2O[C@@H]1CN(C)Cc1ccccc1`: the call was inactive.
